Inconclusive results are not listed. Where a call stands in place of a potency, no number is given. A number with no mark means an inactive call. Active and inactive are the calls of the source. Calls come from the whole dose curve; as a rule, active = well fitted activation curve with a large enough effect in the signal ratio, with a control signal flat; inconclusive = small, poorly fitted or top-dose-only effect, or a change in a side signal; inactive = flat fitted curve, though single readings scatter; the % refers to the signal ratio.
Target: Thyrotropin receptor (Homo sapiens) (UniProt P16473)
Sequence (P16473 whole entry, looked up): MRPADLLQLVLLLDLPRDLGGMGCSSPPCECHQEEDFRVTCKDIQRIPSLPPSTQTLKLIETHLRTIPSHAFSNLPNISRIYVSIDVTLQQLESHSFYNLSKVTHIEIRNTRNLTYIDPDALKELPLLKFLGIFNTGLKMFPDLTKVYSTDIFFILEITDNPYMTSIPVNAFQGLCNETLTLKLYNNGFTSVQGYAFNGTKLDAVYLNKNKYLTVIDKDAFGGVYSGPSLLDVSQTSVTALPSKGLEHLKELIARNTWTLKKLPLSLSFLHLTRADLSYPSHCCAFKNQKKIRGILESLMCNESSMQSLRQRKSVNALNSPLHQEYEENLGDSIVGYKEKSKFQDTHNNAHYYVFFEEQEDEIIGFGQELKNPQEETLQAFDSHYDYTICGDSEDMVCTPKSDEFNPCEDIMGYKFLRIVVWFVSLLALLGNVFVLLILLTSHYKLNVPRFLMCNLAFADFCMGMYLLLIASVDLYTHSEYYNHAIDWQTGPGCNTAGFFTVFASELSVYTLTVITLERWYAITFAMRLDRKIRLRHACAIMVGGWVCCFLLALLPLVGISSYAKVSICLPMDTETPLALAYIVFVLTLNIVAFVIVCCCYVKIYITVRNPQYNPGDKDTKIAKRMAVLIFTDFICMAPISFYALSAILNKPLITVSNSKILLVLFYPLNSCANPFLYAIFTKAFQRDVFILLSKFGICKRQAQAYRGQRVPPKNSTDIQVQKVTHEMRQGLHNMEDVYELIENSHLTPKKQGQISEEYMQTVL
Test: Secondary Concentration-Response Assay for Agonists of the Thyroid Stimulating Hormone Receptor: HTRF Activity Detection;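 for activation: HEK 293 cells stably expressing human TSHR with RO 20-1724 phosphodiesterase inhibitor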
How it was run: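 Orthogonal confirmation in a separate TSHR-transfected HEK 293 line: cells in medium with 10 % FCS and 100 uM RO 20-1724 got compound for 30 min at room temperature. cAMP was measured by HTRF (d2-cAMP/anti-cAMP antibody), 615/660 nm emission.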
Potency is the fitted concentration of half-maximal effect.

Compound	Potency	activation
COc1cc(OC)c(C(=O)N(Cc2ccco2)Cc2cccs2)cc1OC	inactive	
CCOc1cc(C2Nc3ccccc3C(=O)N2Cc2ccco2)ccc1OCc1ccccc1Cl (centres undefined)	inactive	
COc1ccc(C2Nc3ccccc3C(=O)N2Cc2ccccc2C)cc1COc1ccc(NC(C)=O)cc1 (centres undefined)	inactive	
CCOC(=O)c1ccc(NC(=O)c2ccc(CN3CCOCC3)cc2)cc1		0.768% [at 0.00035 µM]
COc1cc2c(N3CCOCC3)cc(O)c(CC(=O)Nc3ccccc3)c2cc1OC		0.478% [at 0.00035 µM]
COc1ccc(N2C(=O)c3ccccc3NC2c2ccc(OC)c(COc3ccc(NC(C)=O)cc3)c2)cc1 (centres undefined)	inactive	
COc1ccc(C2Nc3ccccc3C(=O)N2Cc2ccco2)cc1CN1C(=O)c2ccccc2C1=O (centres undefined)	inactive	
O=C(COC(=O)C12CC3CC(CC(O)(C3)C1)C2)NCc1ccco1	inactive	
COc1ccc(C2Nc3ccccc3C(=O)N2Cc2ccccc2)cc1COc1ccc(C)cc1 (centres undefined)	inactive	
COc1ccc(C(=O)N(Cc2ccccc2)Cc2ccc(OC)c(COc3ccc(NC(C)=O)cc3)c2)cc1	12.6 µM (active)	
CCN(CC)CCN1C(=O)c2ccccc2NC1c1ccc(N(C)C)cc1 (centres undefined)	inactive	
CC(c1ccco1)N(C(=O)c1ccc(Cl)s1)c1ccccn1 (centres undefined)		0.422% [at 0.00035 µM]
COc1ccc(C2NC(=O)c3ccccc3N2)cc1COc1ccc(NC(C)=O)cc1 (centres undefined)	inactive	
COc1ccc(C2Oc3ccccc3C(=O)N2Cc2ccccc2)cc1COc1ccc(NC(C)=O)cc1 (centres undefined)	12.6 µM (active)	
O=C(CSc1nc2scc(-c3ccco3)c2c(=O)n1-c1ccccc1)N1CCOCC1		-0.79% [at 0.00035 µM]
COc1ccc(S(=O)(=O)NCCC(=O)NCc2ccc(F)cc2)cc1		-0.0801% [at 0.00035 µM]
COc1ccc(C(=O)N(Cc2ccccc2)Cc2ccc(OC)c(COc3ccc(NC(C)=O)cc3)c2)c(O)c1	inactive	
COc1cccc(CN2C(=O)c3ccccc3NC2c2ccc(OC)c(COc3ccc(NC(C)=O)cc3)c2)c1 (centres undefined)	6.31 µM (active)	
COc1ccc(/C=C2/C(=O)NC(=O)N(Cc3ccco3)C2=O)cc1COc1ccc(NC(C)=O)cc1	inactive	
COc1ccc(C2Nc3ccccc3C(=O)N2c2ccc(F)cc2)cc1COc1ccc(NC(C)=O)cc1 (centres undefined)	inactive	

Compound	Potency	activation
COc1ccc2c(c1OC)C(=O)N1c3ccccc3C(=O)N(c3ccccc3F)C21 (centres undefined)	inactive	
COc1ccc(C2Nc3ccccc3C(=O)N2Cc2cccc(Cl)c2)cc1COc1ccc(NC(C)=O)cc1 (centres undefined)	2.82 µM (active)	
Cc1nn(C)c(C)c1S(=O)(=O)N(CC(=O)Nc1ccccn1)c1ccc(C(C)C)cc1		-0.155% [at 0.00035 µM]
CCCN1C(=O)c2ccccc2NC1c1ccc(OC)cc1O (centres undefined)	inactive	
COc1cc(C2Nc3ccccc3C(=O)N2Cc2ccco2)ccc1O (centres undefined)	inactive	
COc1ccc(C2Nc3ccccc3C(=O)N2Cc2ccccc2)cc1COc1ccc(C#N)cc1 (centres undefined)	inactive	
O=C(c1cccs1)N(Cc1ccco1)c1ccc(O)cc1	inactive	
COC(=O)c1cc(C(=O)OC)cc(N2C(=O)CC(Sc3nc(C)cc(C)n3)C2=O)c1 (centres undefined)		-0.898% [at 0.00035 µM]
O=C1c2ccccc2NC(c2ccccc2O)N1Cc1ccco1 (centres undefined)	inactive	
CC(NC(=O)COC(=O)c1ccco1)C12CC3CC(CC(C3)C1)C2 (centres undefined)	inactive	
COc1ccc(C2Nc3ccccc3C(=O)N2c2ccc(Cl)cc2)cc1COc1ccc(NC(C)=O)cc1 (centres undefined)	inactive	
COc1ccc(CN(Cc2ccccc2)C(=O)C2CC2)cc1COc1ccc(NC(C)=O)cc1	15.8 µM (active)	
COc1ccc(C2Nc3ccccc3C(=O)N2c2ccc(C)cc2)cc1COc1ccccn1 (centres undefined)	inactive	
COC(=O)COc1ccc(Cl)cc1C1Nc2ccccc2C(=O)N1c1ccc(OC)cc1 (centres undefined)	inactive	
COc1ccc(-c2nc3ccc(NC(C)=O)cc3c(=O)n2Cc2ccccc2)cc1COc1ccc(NC(C)=O)cc1	inactive	
COc1ccc(N2C(=O)c3ccccc3NC2c2ccc(OC)c(COc3ccccc3F)c2)cc1 (centres undefined)	inactive	
CCN(CC)CCN1C(=O)c2ccccc2NC1c1cccc(F)c1 (centres undefined)	inactive	
COc1ccc(-c2nc3ccccc3c(=O)n2Cc2ccco2)cc1COc1ccc(NC(C)=O)cc1	17.8 µM (active)	
CSc1nc(NC(C)(C)C)nc(Oc2ccc(=O)[nH]n2)n1		-0.106% [at 0.00035 µM]
